Experimental findings from article PMC11006913 are described below.

Holding throughout (assay): PBM; 200 nM protein, PBS
Holding throughout (conditions): dsDNA, one strand shown

Experiment [1] concerns the target T1, VENTX (Homo sapiens, UniProt O95231 78-163, R121Q).
T1 sequence: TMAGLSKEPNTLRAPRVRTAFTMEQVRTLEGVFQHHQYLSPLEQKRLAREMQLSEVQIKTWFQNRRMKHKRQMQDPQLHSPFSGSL

Experiment [2] deals with T2, VENTX (Homo sapiens, UniProt O95231 78-163).
T2 sequence: T1 sequence with Q44R

The target of experiment [3] is T3, VENTX (Homo sapiens, UniProt O95231 78-163, Y115F).
T3 sequence: T1 sequence with Y38F, Q44R

Experiment [4] addresses ALX1 (Homo sapiens, UniProt Q15699 118-204, L144V).
Experiment [5] addresses ALX1 (Homo sapiens, UniProt Q15699 118-204, L144R).
For experiment [6], the target named is ALX1 (Homo sapiens, UniProt Q15699 118-204).
ALX1 (Homo sapiens, UniProt Q15699 118-204), sequence (Q15699 118-204): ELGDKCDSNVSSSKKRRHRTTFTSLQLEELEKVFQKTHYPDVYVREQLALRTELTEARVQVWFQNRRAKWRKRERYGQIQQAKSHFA
Experiment [7] deals with CRX (Homo sapiens, UniProt O43186 26-111, R41L).
CRX, sequence (O43186 26-111 R41L): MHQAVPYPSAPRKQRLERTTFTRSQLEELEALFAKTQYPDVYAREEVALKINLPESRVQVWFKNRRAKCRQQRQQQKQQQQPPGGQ
For experiment [8], the target named is HOXB9 (Homo sapiens, UniProt P17482 171-250, T197M).
HOXB9 (Homo sapiens, UniProt P17482 171-250, T197M), sequence (P17482 171-250 T197M): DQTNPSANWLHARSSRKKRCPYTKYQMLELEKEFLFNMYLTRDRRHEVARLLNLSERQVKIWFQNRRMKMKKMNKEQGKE
Experiment [9] addresses HOXA4 (Homo sapiens, UniProt Q00056 201-287, W262R).
The target in experiment [10] is HOXC9 (Homo sapiens, UniProt P31274 178-260, K195R).
HOXC9 (Homo sapiens, UniProt P31274 178-260, K195R), sequence (P31274 178-260 K195R): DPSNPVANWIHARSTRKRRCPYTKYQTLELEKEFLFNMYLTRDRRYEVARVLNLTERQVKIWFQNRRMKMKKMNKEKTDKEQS
For experiment [11], the target named is HOXB6 (Homo sapiens, UniProt P17509 132-218, K202E).
HOXB6 (Homo sapiens, UniProt P17509 132-218, K202E), sequence (P17509 132-218 K202E): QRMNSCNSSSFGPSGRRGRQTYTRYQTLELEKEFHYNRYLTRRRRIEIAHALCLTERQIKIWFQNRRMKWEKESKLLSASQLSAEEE
For experiment [12], the target named is HOXA4 (Homo sapiens, UniProt Q00056 201-287, R217L).
HOXA4 (Homo sapiens, UniProt Q00056 201-287, R217L), sequence (Q00056 201-287 R217L): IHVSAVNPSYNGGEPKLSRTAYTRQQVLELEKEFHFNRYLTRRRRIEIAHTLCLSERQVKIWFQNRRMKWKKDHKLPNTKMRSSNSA
Experiment [13] addresses HOXB9 (Homo sapiens, UniProt P17482 171-250).
In experiment [14] the target is HOXC9 (Homo sapiens, UniProt P31274 178-260).
HOXC9 (Homo sapiens, UniProt P31274 178-260), sequence (P31274 178-260): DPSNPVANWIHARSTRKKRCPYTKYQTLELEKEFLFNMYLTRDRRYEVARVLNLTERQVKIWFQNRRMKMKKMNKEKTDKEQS
Experiment [15] addresses HOXC9 (Homo sapiens, UniProt P31274 178-260, R193K).
Experiment [16] deals with HOXA4 (Homo sapiens, UniProt Q00056 201-287).
HOXA4 (Homo sapiens, UniProt Q00056 201-287), sequence (Q00056 201-287): as the sequence (Q00056 201-287 R217L) above, with L17R counted along it
For experiment [17], the target named is HOXB9 (Homo sapiens, UniProt P17482 171-250, R186Q).
HOXB9 (Homo sapiens, UniProt P17482 171-250, R186Q), sequence (P17482 171-250 R186Q): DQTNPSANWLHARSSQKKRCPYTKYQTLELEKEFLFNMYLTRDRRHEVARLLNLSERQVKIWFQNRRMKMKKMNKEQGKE
Experiment [18] concerns the target HOXC9 (Homo sapiens, UniProt P31274 178-260, R222W).
Experiment [19] has as its target HOXA4 (Homo sapiens, UniProt Q00056 201-287, W262F).
In experiment [20] the target is HOXB6 (Homo sapiens, UniProt P17509 132-218).
HOXB6 (Homo sapiens, UniProt P17509 132-218), sequence (P17509 132-218): as the sequence (P17509 132-218 K202E) above, with E71K counted along it
Experiment [21] addresses T4, PAX4 (Homo sapiens, UniProt O43316 9-242).
T4 sequence: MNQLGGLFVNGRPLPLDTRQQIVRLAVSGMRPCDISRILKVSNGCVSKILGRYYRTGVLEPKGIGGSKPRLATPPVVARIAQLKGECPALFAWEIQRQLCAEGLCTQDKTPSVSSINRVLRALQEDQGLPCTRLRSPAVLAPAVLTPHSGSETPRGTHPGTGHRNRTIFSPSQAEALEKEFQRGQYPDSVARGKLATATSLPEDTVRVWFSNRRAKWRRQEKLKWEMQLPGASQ

The target of experiment [22] is HOXA7 (Homo sapiens, UniProt P31268 116-202).
HOXA7 (Homo sapiens, UniProt P31268 116-202), sequence (P31268 116-202): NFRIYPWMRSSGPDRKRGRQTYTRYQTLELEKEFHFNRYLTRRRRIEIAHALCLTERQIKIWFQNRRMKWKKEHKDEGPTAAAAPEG
The target of experiment [23] is T5, PAX4 (Homo sapiens, UniProt O43316 9-242, R200K).
T5 sequence: T4 sequence with R192K

Experiment [24] addresses PRRX1 (Homo sapiens, UniProt P54821 80-166, F113S).
Experiment [25] has as its target T6, PAX4 (Homo sapiens, UniProt O43316 9-242, R200Q).
T6 sequence: T4 sequence with R192Q

The target in experiment [26] is T7, PAX4 (Homo sapiens, UniProt O43316 9-242, F177V).
T7 sequence: T4 sequence with F169V

Experiment [27] addresses HOXC10 (Homo sapiens, UniProt Q9NYD6 254-340, K271E).
Experiment [28] deals with T8, PAX4 (Homo sapiens, UniProt O43316 9-242, F177Y).
T8 sequence: T4 sequence with F169Y

In experiment [29] the target is HESX1 (Homo sapiens, UniProt Q9UBX0 95-180, F115L).
HESX1, sequence (Q9UBX0 95-180 F115L): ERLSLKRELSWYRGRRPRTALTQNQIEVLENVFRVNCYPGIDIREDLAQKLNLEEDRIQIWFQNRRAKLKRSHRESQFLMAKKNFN
In experiment [30] the target is T9, PAX4 (Homo sapiens, UniProt O43316 9-242, R227W).
T9 sequence: T4 sequence with R219W

In experiment [31] the target is HOXA7 (Homo sapiens, UniProt P31268 116-202, W177C).
HOXA7 (Homo sapiens, UniProt P31268 116-202, W177C), sequence (P31268 116-202 W177C): as the sequence (P31268 116-202) above, with W62C counted along it
The target of experiment [32] is PRRX1 (Homo sapiens, UniProt P54821 80-166).
PRRX1 (Homo sapiens, UniProt P54821 80-166), sequence (P54821 80-166): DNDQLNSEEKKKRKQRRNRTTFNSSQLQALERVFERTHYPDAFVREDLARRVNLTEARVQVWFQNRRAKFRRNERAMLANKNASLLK
Experiment [33] addresses HOXC10 (Homo sapiens, UniProt Q9NYD6 254-340).
In experiment [34] the target is HOXD13 (Homo sapiens, UniProt P35453 263-343, T313R).
HOXD13 (Homo sapiens, UniProt P35453 263-343, T313R), sequence (P35453 263-343 T313R): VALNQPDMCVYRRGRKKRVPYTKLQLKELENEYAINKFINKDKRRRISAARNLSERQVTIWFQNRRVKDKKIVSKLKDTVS
The target in experiment [35] is HOXD13 (Homo sapiens, UniProt P35453 263-343).
HOXD13 (Homo sapiens, UniProt P35453 263-343), sequence (P35453 263-343): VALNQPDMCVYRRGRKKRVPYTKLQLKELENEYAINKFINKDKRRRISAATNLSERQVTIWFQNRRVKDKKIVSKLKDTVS
Experiment [36] deals with VAX1 (Homo sapiens, UniProt Q5SQQ9 86-172).
VAX1 (Homo sapiens, UniProt Q5SQQ9 86-172), sequence (Q5SQQ9 86-172): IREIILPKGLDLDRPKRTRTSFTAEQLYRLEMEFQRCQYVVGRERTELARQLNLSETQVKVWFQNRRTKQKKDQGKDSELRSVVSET
Experiment [37] has as its target HOXD13 (Homo sapiens, UniProt P35453 263-343, T313A).
The target of experiment [38] is VAX1 (Homo sapiens, UniProt Q5SQQ9 86-172, T142I).
VAX1 (Homo sapiens, UniProt Q5SQQ9 86-172, T142I), sequence (Q5SQQ9 86-172 T142I): as the sequence (Q5SQQ9 86-172) above, with T57I counted along it
The target in experiment [39] is VAX1 (Homo sapiens, UniProt Q5SQQ9 86-172, K157R).
VAX1 (Homo sapiens, UniProt Q5SQQ9 86-172, K157R), sequence (Q5SQQ9 86-172 K157R): as the sequence (Q5SQQ9 86-172) above, with K72R counted along it

Changes are numbered by the printed parent chain.

HOXC9 (Homo sapiens, UniProt P31274 178-260, R222W), sequence (P31274 178-260 R222W): as the sequence (P31274 178-260) above, with R45W counted along it
HOXA4 (Homo sapiens, UniProt Q00056 201-287, W262F), sequence (Q00056 201-287 W262F): as the sequence (Q00056 201-287 R217L) above, with L17R, W62F counted along it
HOXC10 (Homo sapiens, UniProt Q9NYD6 254-340, K271E), sequence (Q9NYD6 254-340 K271E): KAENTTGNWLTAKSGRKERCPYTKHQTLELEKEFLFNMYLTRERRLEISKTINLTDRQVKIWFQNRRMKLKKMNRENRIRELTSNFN
HOXC9 (Homo sapiens, UniProt P31274 178-260, R193K), sequence (P31274 178-260 R193K): as the sequence (P31274 178-260) above, with R16K counted along it
HOXB9 (Homo sapiens, UniProt P17482 171-250), sequence (P17482 171-250): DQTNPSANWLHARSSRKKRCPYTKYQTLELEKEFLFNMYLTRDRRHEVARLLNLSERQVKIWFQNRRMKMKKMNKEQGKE
PRRX1 (Homo sapiens, UniProt P54821 80-166, F113S), sequence (P54821 80-166 F113S): as the sequence (P54821 80-166) above, with F34S counted along it
ALX1 (Homo sapiens, UniProt Q15699 118-204, L144R), sequence (Q15699 118-204 L144R): as the sequence (Q15699 118-204) above, with L27R counted along it
HOXA4 (Homo sapiens, UniProt Q00056 201-287, W262R), sequence (Q00056 201-287 W262R): as the sequence (Q00056 201-287 R217L) above, with L17R, W62R counted along it
HOXD13 (Homo sapiens, UniProt P35453 263-343, T313A), sequence (P35453 263-343 T313A): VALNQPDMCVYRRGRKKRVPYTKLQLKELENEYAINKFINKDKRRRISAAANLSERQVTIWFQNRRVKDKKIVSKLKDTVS
ALX1 (Homo sapiens, UniProt Q15699 118-204, L144V), sequence (Q15699 118-204 L144V): as the sequence (Q15699 118-204) above, with L27V counted along it
HOXC10 (Homo sapiens, UniProt Q9NYD6 254-340), sequence (Q9NYD6 254-340): as the sequence (Q9NYD6 254-340 K271E) above, with E18K counted along it

In the case of CTGGCAGC, the binding signal in experiment [1] was 8.09 upbm affinity estimate (log intensity, higher = more binding, comparable within an allelic series); in experiment [2] it was 8.14 upbm affinity estimate (log intensity, higher = more binding, comparable within an allelic series); in experiment [3], 8.07 upbm affinity estimate (log intensity, higher = more binding, comparable within an allelic series).

As for ATTAGTGG, the binding signal is 11.7 upbm affinity estimate (log intensity, higher = more binding, comparable within an allelic series) in [1]; 12.3 upbm affinity estimate (log intensity, higher = more binding, comparable within an allelic series) in experiment [2]; 11.4 upbm affinity estimate (log intensity, higher = more binding, comparable within an allelic series) in [3].

With GGCGATTA, the binding signal is 11 upbm affinity estimate (log intensity, higher = more binding, comparable within an allelic series) in experiment [1]; 8.58 upbm affinity estimate (log intensity, higher = more binding, comparable within an allelic series) in [4]; 8.54 upbm affinity estimate (log intensity, higher = more binding, comparable within an allelic series) in experiment [5]; 9.05 upbm affinity estimate (log intensity, higher = more binding, comparable within an allelic series) in experiment [6].

With CTAATCGC, the binding signal in experiment [1] is 11.2 upbm affinity estimate (log intensity, higher = more binding, comparable within an allelic series); in experiment [2] it was 12.3 upbm affinity estimate (log intensity, higher = more binding, comparable within an allelic series); in experiment [3] it was 11.3 upbm affinity estimate (log intensity, higher = more binding, comparable within an allelic series); in [7] it was 11.6 upbm affinity estimate (log intensity, higher = more binding, comparable within an allelic series).

As for GGGATCCC, the binding signal was 8.56 upbm affinity estimate (log intensity, higher = more binding, comparable within an allelic series) in experiment [8]; 9.85 upbm affinity estimate (log intensity, higher = more binding, comparable within an allelic series) in [9]; 9.54 upbm affinity estimate (log intensity, higher = more binding, comparable within an allelic series) in experiment [10]; 9.02 upbm affinity estimate (log intensity, higher = more binding, comparable within an allelic series) in [11]; 9.68 upbm affinity estimate (log intensity, higher = more binding, comparable within an allelic series) in experiment [12]; 8.21 upbm affinity estimate (log intensity, higher = more binding, comparable within an allelic series) in experiment [13]. For the same sequence, the binding signal in [14] was 9.51 upbm affinity estimate (log intensity, higher = more binding, comparable within an allelic series); in experiment [15], 9.56 upbm affinity estimate (log intensity, higher = more binding, comparable within an allelic series); in [16] it was 9.71 upbm affinity estimate (log intensity, higher = more binding, comparable within an allelic series); in experiment [17], 8.25 upbm affinity estimate (log intensity, higher = more binding, comparable within an allelic series); in experiment [18] it was 9.68 upbm affinity estimate (log intensity, higher = more binding, comparable within an allelic series); in experiment [19], 9.89 upbm affinity estimate (log intensity, higher = more binding, comparable within an allelic series). In addition, in experiment [20], the binding signal was 9.02 upbm affinity estimate (log intensity, higher = more binding, comparable within an allelic series).

As to ACCGTTTA, the binding signal in experiment [1] is 10.1 upbm affinity estimate (log intensity, higher = more binding, comparable within an allelic series); in experiment [3], 10.1 upbm affinity estimate (log intensity, higher = more binding, comparable within an allelic series); in [21] it was 10.4 upbm affinity estimate (log intensity, higher = more binding, comparable within an allelic series).

With CCGATTAG, the binding signal is 11.6 upbm affinity estimate (log intensity, higher = more binding, comparable within an allelic series) in experiment [1]; 12.9 upbm affinity estimate (log intensity, higher = more binding, comparable within an allelic series) in experiment [2]; 11.6 upbm affinity estimate (log intensity, higher = more binding, comparable within an allelic series) in experiment [3]; 11.4 upbm affinity estimate (log intensity, higher = more binding, comparable within an allelic series) in experiment [7].

For the sequence ATTATAAT, the binding signal in experiment [8] is 10.2 upbm affinity estimate (log intensity, higher = more binding, comparable within an allelic series); in [10], 12.5 upbm affinity estimate (log intensity, higher = more binding, comparable within an allelic series); in experiment [22] it was 11.3 upbm affinity estimate (log intensity, higher = more binding, comparable within an allelic series); in [23] it was 11.8 upbm affinity estimate (log intensity, higher = more binding, comparable within an allelic series); in [24], 11.3 upbm affinity estimate (log intensity, higher = more binding, comparable within an allelic series); in experiment [21], 12.2 upbm affinity estimate (log intensity, higher = more binding, comparable within an allelic series). Also, the binding signal in [11] was 10.1 upbm affinity estimate (log intensity, higher = more binding, comparable within an allelic series); in experiment [25] it was 12 upbm affinity estimate (log intensity, higher = more binding, comparable within an allelic series); in experiment [26], 10.8 upbm affinity estimate (log intensity, higher = more binding, comparable within an allelic series); in experiment [27], 11.8 upbm affinity estimate (log intensity, higher = more binding, comparable within an allelic series); in [28] it was 11.1 upbm affinity estimate (log intensity, higher = more binding, comparable within an allelic series); in [18], 11.1 upbm affinity estimate (log intensity, higher = more binding, comparable within an allelic series). For the same sequence, the binding signal was 7.83 upbm affinity estimate (log intensity, higher = more binding, comparable within an allelic series) in experiment [29]; 11 upbm affinity estimate (log intensity, higher = more binding, comparable within an allelic series) in experiment [30]; 8.94 upbm affinity estimate (log intensity, higher = more binding, comparable within an allelic series) in experiment [31]; 11.4 upbm affinity estimate (log intensity, higher = more binding, comparable within an allelic series) in [19]; 13.3 upbm affinity estimate (log intensity, higher = more binding, comparable within an allelic series) in experiment [32]; 11.8 upbm affinity estimate (log intensity, higher = more binding, comparable within an allelic series) in experiment [20].

As to CCATTAAA, the binding signal in experiment [8] was 10.1 upbm affinity estimate (log intensity, higher = more binding, comparable within an allelic series); in [10] it was 13 upbm affinity estimate (log intensity, higher = more binding, comparable within an allelic series); in [22], 11.5 upbm affinity estimate (log intensity, higher = more binding, comparable within an allelic series); in [33], 12.5 upbm affinity estimate (log intensity, higher = more binding, comparable within an allelic series); in experiment [11] it was 9.87 upbm affinity estimate (log intensity, higher = more binding, comparable within an allelic series); in experiment [13], 12.4 upbm affinity estimate (log intensity, higher = more binding, comparable within an allelic series). Also, the binding signal was 13.1 upbm affinity estimate (log intensity, higher = more binding, comparable within an allelic series) in experiment [14]; 10.6 upbm affinity estimate (log intensity, higher = more binding, comparable within an allelic series) in experiment [34]; 13 upbm affinity estimate (log intensity, higher = more binding, comparable within an allelic series) in experiment [15]; 11.9 upbm affinity estimate (log intensity, higher = more binding, comparable within an allelic series) in [35]; 12.2 upbm affinity estimate (log intensity, higher = more binding, comparable within an allelic series) in [27]; 12.2 upbm affinity estimate (log intensity, higher = more binding, comparable within an allelic series) in [36]. The binding signal is 11.6 upbm affinity estimate (log intensity, higher = more binding, comparable within an allelic series) in experiment [37]; 12.2 upbm affinity estimate (log intensity, higher = more binding, comparable within an allelic series) in [17]; 11.1 upbm affinity estimate (log intensity, higher = more binding, comparable within an allelic series) in [18]; 11.9 upbm affinity estimate (log intensity, higher = more binding, comparable within an allelic series) in experiment [38]; 8.59 upbm affinity estimate (log intensity, higher = more binding, comparable within an allelic series) in experiment [31]; 10.9 upbm affinity estimate (log intensity, higher = more binding, comparable within an allelic series) in experiment [19]. In addition, the binding signal in experiment [39] is 11.8 upbm affinity estimate (log intensity, higher = more binding, comparable within an allelic series); in [20] it was 12 upbm affinity estimate (log intensity, higher = more binding, comparable within an allelic series).
